# Test results published in PubChem BioAssay (EPA / NIEHS).
# Where “and” joins values, the source holds several entries; their conditions need not be identical. Equal values may be shown once. Results filed as inconclusive are left out. Calls of active or inactive are those of the source. The calls were made as follows: active = hit-call score of the fitted dose curve at least 0.9, where 1 is the maximum; inconclusive = response in the unintended direction; inactive = score below 0.9.
# Test: ACEA_ER_AUC_viability: ACEA Biosciences xCELLigence Real-Time Cell Analysis on Estrogen Receptor Agonism for Viability (AID 2283782);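 also: hit means loss of impedance signal meaning reduced cell growth or viability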
# Procedure, shortened: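 Read-out: real-time electrical impedance (RT-CES) area under curve, loss of signal taken as reduced viability, normalized to DMSO baseline. T-47D cells, charcoal-stripped serum medium, compounds up to 100 uM final, continuous exposure, 80 h.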
SMILES,AC50,outcome
CCCCCCCCC(C)=O,9.92 µM (active),
C=Cc1ccc(O)c(OC)c1,,inactive
CCOC(OCC)C(=O)c1ccccc1,,inactive
COc1ccc(C#N)cc1,50 µM (active),
O=C(CC(=O)C(F)(F)C(F)(F)C(F)(F)F)c1cccs1,113 µM (active),
C=CCOCC(CO)(CO)CO,,inactive
COCN(COC)c1nc(N(COC)COC)nc(N(COC)COC)n1,,inactive
Oc1cccc2c(O)cccc12,20.2 µM (active),
CCCCN(C)C,,inactive
CCCCCCC(C)(C)C(=O)O,,inactive
COC(O)c1ccccc1 (stereo not given),,inactive
O=C(O)C(=O)O,,inactive
CC(C)(C)c1ccc(O)c(O)c1,23.4 µM (active),
CC(C)(O)C(=O)c1ccccc1,,inactive
Cc1ccc(C(=O)c2ccccc2)cc1,72.3 µM (active),
CCO[Si](C)(C)OCC,,inactive
CCN(CCC#N)c1ccccc1,,inactive
C=COC(=O)C(C)(C)CCCCCC,19.6 µM (active),
CCCCCCCCCCCCCCC,,inactive
C=CC(=O)OCCC(F)(F)C(F)(F)C(F)(F)C(F)(F)C(F)(F)C(F)(F)C(F)(F)C(F)(F)F,,inactive
CC(C)CCOCCC(C)C,37.5 µM (active),
Cn1sccc1=O,40.2 µM (active),
OCC(F)(F)C(F)(F)C(F)(F)C(F)(F)C(F)(F)C(F)(F)C(F)(F)C(F)(F)C(F)(F)C(F)(F)C(F)(F)F,16.6 µM (active),
O=S(=O)(O)C(F)(F)C(F)(F)C(F)(F)C(F)(F)C(F)(F)C(F)(F)C(F)(F)C(F)(F)C(F)(F)C(F)(F)F,,inactive
CCCCCCCCCCCC[N+](C)(C)Cc1ccccc1,3.05 µM (active) and 5.69 µM (active),
